Laboratory results: PubChem BioAssay (Tox21)
Where “and” joins values, the source holds several entries; their conditions need not be identical. Identical values can stand only once. Records with an inconclusive call do not appear. Where a call stands in place of a potency, no number is given. Some structures have more than one record in an assay (separate samples or runs), and their calls can disagree. Calls of active or inactive are those of the source. Unless noted, calls come from the whole dose curve; as a rule, active = well fitted curve in the direction sought with a large enough effect in the repeat runs; inconclusive = weak or mixed curves; inactive = no such curve, though single readings can be large; an effect the other way counts as inactive or inconclusive.

Legend:
[1] = qHTS assay to identify small molecule antagonists of the estrogen related receptor (ERR) signaling pathway from Tox21 library - cell viability counter screen (AID 1224834); note: nearly all actives have a fitted effect of over 30% in size
Method in brief: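 CellTiter-Fluor fluorescence, read after 30 min at 37 C, measures viability of ERR cells. Cells plated at 2,000/well and incubated 6 h before pin-tool compound addition, then exposed 17.5 hours at 37 C.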

[2] = target: Luciferin 4-monooxygenase (Photinus pyralis) (UniProt P08659); assay: qHTS assay to identify small molecule inhibitors of firefly luciferase (AID 1224835); note: nearly all actives have a fitted effect of over 25% in size
Method in brief: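 Quantitative HTS format; KM concentrations of both substrates. Purified P. pyralis FLuc activity quantified from luminescence images.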

[3] = qHTS assay to identify small molecule antagonists of the constitutive androstane receptor (CAR) signaling pathway - cell viability counter screen (AID 1224837); note: nearly all actives have a fitted effect of over 45% in size
Method in brief: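 Cytotoxicity counter-screen: CellTiter-Fluor fluorescence after 23 h compound exposure (15-point qHTS) in double-stable HepG2-CYP2B6-hCAR cells, with 50 nM CITCO added.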

[4] = target: Nuclear receptor subfamily 1 group I member 3 (Homo sapiens) (UniProt Q14994); assay: qHTS assay to identify small molecule antagonists of the constitutive androstane receptor (CAR) signaling pathway (AID 1224838);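 note: HepG2 cells stably expressing hCAR with CYP2B6 luciferase reporter stimulated by CITCO; nearly all actives have a fitted effect of over 40% in size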
Method in brief: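 Antagonism measured as luciferase signal (ONE-Glo, 30 min, room temperature) in CAR-stimulated cells: HepG2-CYP2B6-hCAR double-stable line exposed 24 hr at 37 C to compound in a 15-point series plus 50 nM CITCO.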

[5] = target: Nuclear receptor subfamily 1 group I member 3 (Homo sapiens) (UniProt Q14994); assay: qHTS assay to identify small molecule agonists of the constitutive androstane receptor (CAR) signaling pathway (AID 1224839); note: nearly all actives have a fitted effect of over 15% in size
Method in brief: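 In this screen, CAR-driven CYP2B6 promoter activity is measured by luminescence in HepG2-CYP2B6-hCAR cells after 24 h with test compounds and 0.75 uM PK11195 (final concentration).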

[6] = qHTS assay to identify small molecule antagonists of the estrogen related receptor signaling pathway with the pleiotropic PPARgamma coactivator (PGC) from Tox21 10K library - cell viability counter screen (AID 1224840; active = well fitted cell-killing curve with a large enough effect in the repeat runs, not every such curve was filed as active; note: nearly all actives have a fitted effect of over 40% in size)
Method in brief: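 Counter-screen for cytotoxicity: after 17.5 h compound exposure at 37 C, CellTiter-Fluor reagent added to PGC/ERR cells for 30 min and fluorescence read. Cells were seeded at 2,000 per well 6 h before dosing.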

[7] = qHTS assay to identify small molecule antagonists of the estrogen related receptor signaling pathway with the pleiotropic PPARgamma coactivator (PGC) from Tox21 10K library (AID 1224841; call rule not given here; note: actives are mostly falling curves and most rising ones were filed inactive; nearly all actives have a fitted effect of over 50% in size)
Method in brief: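 Luminescence (One-Glo, 30 min at room temperature) after 18 h compound treatment at 37 C of PGC/ERR reporter cells plated at 2,000 cells/well and settled 6 h beforehand.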

[8] = target: Thyrotropin receptor (Homo sapiens) (UniProt P16473); assay: qHTS assay to identify small molecule agonists of the thyroid stimulating hormone receptor (TSHR) signaling pathway (AID 1224843; calls by dose curve; note: nearly all actives have a fitted effect of over 45% in size)
Method in brief: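 Compounds are titrated over 15 concentrations, in triplicate, onto TSHR-HEK293 cells seeded at 800/well. Plates sit 30 min at room temperature before cAMP-d2 and anti-cAMP cryptate are added; signal is read after a further hour.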

[9] = qHTS assay to identify small molecule agonists of the constitutive androstane receptor (CAR) signaling pathway - cell viability counter screen (AID 1224836); note: nearly all actives have a fitted effect of over 45% in size
Method in brief: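 Compound titrations (15 concentrations) went onto HepG2-CYP2B6-hCAR cells 4 h after seeding, alongside PK11195 at a final 0.75 uM; a 23 h, 37 C/5% CO2 incubation preceded CellTiter-Fluor viability measurement.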

[10] = qHTS assay to identify small molecule agonists of the estrogen related receptor signaling pathway with the pleiotropic PPARgamma coactivator (PGC) from Tox21 10K library (AID 1224842); note: nearly all actives have a fitted effect of over 15% in size
Method in brief: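 PGC/ERR reporter cells (NTP line) were seeded 2,000 per well, rested 6 h at 37 C/5% CO2, then pin-dosed with compounds in DMSO for 18 h at 37 C; luciferase read by One-Glo luminescence after 30 min at room temperature.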
Potency is the fitted concentration of half-maximal effect.

Chain of Nuclear receptor subfamily 1 group I member 3 (Homo sapiens) (Q14994 whole entry, looked up): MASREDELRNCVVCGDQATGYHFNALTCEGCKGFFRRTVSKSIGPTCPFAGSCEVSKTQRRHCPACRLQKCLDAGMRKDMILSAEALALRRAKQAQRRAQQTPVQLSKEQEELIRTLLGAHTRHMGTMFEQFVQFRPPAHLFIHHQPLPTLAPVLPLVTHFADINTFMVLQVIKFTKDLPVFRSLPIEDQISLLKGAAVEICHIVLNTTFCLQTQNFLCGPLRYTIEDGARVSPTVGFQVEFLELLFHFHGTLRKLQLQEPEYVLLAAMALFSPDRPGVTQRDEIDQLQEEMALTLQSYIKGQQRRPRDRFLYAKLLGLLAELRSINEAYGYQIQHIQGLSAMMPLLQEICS
Chain of Thyrotropin receptor (Homo sapiens) (P16473 whole entry, looked up): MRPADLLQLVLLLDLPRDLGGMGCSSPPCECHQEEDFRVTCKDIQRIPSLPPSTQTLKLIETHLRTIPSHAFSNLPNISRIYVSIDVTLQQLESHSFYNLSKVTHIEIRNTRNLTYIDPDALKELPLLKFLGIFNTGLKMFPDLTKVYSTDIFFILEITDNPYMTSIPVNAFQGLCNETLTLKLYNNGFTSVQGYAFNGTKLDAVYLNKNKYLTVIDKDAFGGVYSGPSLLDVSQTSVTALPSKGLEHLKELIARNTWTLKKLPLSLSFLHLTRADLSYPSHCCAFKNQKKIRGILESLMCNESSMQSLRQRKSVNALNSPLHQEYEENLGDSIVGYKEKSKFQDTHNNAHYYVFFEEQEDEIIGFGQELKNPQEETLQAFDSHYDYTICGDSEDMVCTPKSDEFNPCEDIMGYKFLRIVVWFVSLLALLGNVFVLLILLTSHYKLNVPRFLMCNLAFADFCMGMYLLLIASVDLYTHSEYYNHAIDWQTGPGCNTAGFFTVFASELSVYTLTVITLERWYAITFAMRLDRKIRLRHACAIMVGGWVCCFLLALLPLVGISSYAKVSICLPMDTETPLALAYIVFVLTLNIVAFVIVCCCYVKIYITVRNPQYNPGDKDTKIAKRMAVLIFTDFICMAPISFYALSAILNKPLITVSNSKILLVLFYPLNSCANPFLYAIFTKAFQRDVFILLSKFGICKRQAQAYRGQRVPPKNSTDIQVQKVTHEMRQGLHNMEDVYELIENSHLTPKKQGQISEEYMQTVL
Chain of Luciferin 4-monooxygenase (Photinus pyralis) (P08659 whole entry, looked up): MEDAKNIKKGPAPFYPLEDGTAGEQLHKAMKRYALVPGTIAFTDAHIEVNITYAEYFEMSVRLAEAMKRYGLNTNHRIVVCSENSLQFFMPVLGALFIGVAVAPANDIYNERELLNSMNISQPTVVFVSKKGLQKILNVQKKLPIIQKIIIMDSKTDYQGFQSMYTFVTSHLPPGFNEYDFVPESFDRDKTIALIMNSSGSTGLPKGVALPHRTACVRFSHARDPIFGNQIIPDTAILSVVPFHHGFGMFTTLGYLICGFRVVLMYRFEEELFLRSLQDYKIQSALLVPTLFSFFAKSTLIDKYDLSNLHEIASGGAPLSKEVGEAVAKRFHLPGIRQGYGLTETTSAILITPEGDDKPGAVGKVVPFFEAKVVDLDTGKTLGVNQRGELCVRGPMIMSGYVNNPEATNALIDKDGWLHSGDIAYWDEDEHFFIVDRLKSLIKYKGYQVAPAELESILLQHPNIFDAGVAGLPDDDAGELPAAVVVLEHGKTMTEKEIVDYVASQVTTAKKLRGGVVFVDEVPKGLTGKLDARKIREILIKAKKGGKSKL

Compound	Potency [1]	Potency [2]	Potency [3]	Potency [4]	Potency [5]	Potency [6]	Potency [7]	Potency [8]	Potency [9]	Potency [10]
O=C(Nc1ccccc1SSc1ccccc1NC(=O)c1ccccc1)c1ccccc1	43.5 µM (active) and 48.6 µM (active)	5.05 µM (active) and 2.52 µM (active)	19.4 µM (active) and 24.3 µM (active)	21.8 µM (active) and 30.6 µM (active)	inactive	30.8 µM (active) and 48.6 µM (active)	27.4 µM (active) and 27.3 µM (active)	inactive		
CN(C)c1ccc(C(=C2C=CC(=[N+](C)C)C=C2)c2ccccc2)cc1				4.73 µM (active) [middle of 4 runs]	inactive	3.44 µM (active) and 6.68 µM (active) and 4.73 µM (active)			11.9 µM (active) [middle of 4 runs]	inactive
CCCCCCCCCCCC[N+](C)(C)C	48.4 µM (active)	inactive		inactive	inactive					
CCCCCCCCCCCCc1ccccc1O	43.3 µM (active)	inactive		30.6 µM (active)		inactive and 48.6 µM (active)			inactive	
Cc1cc(OCCOCC[N+](C)(C)Cc2ccccc2)ccc1C(C)(C)CC(C)(C)C	54.2 µM (active) and 16.8 µM (active)	inactive		inactive	inactive	48.3 µM (active)	30.5 µM (active) and 7.5 µM (active)	27.1 µM (active) and 15 µM (active)		inactive
CCN(CC)CCOc1ccc(/C(=C(\Cl)c2ccccc2)c2ccccc2)cc1	55.6 µM (active) and 26.6 µM (active)		inactive	inactive	inactive	49.6 µM (active)				
OCCOCCN1CCN(C(c2ccccc2)c2ccc(Cl)cc2)CC1 (configuration not stated)	30.2 µM (active)	inactive and 27.5 µM (active)		inactive	inactive	47.9 µM (active) and inactive		inactive		
CCCCC(CC)COC(=O)CC(C(=O)OCC(CC)CCCC)S(=O)(=O)O (configuration not stated)		inactive	inactive	inactive	inactive	inactive			inactive	
CCCCCCCCCCCCCC[P+](CCCC)(CCCC)CCCC	21.6 µM (active) and 27.3 µM (active)		17.1 µM (active) and 27.3 µM (active)	12.1 µM (active) and 15.4 µM (active)	inactive	21.6 µM (active) and 27.3 µM (active)		inactive	19.2 µM (active) and 24.3 µM (active)	
Oc1c(Cl)cc(Cl)cc1Sc1cc(Cl)cc(Cl)c1O	21.7 µM (active) and 24.3 µM (active)	inactive		17.3 µM (active) and 62.1 µM (active)	inactive			inactive	inactive	
COc1ccc(CCN(C)CCCC(C#N)(c2ccc(OC)c(OC)c2)C(C)C)cc1OC (configuration not stated)	54.4 µM (active)					inactive			48.5 µM (active)	
CCC[C@H](N[C@@H](C)C(=O)N1[C@H](C(=O)O)C[C@@H]2CCCC[C@@H]21)C(=O)OCC	inactive	inactive	inactive			inactive		inactive	inactive	
C=CC(=O)OCCCCCCOC(=O)C=C	54.5 µM (active)	inactive		inactive	inactive	48.6 µM (active)	inactive	inactive	inactive	21.7 µM (active)
NC(=Nc1ccccc1)Nc1ccccc1	inactive	inactive				inactive	inactive	inactive	3.86 µM (active)	
CCN(CC)c1ccc2c(C)cc(=O)oc2c1	inactive	40.2 µM (active) and 35.6 µM (active)		inactive		inactive		inactive		
O=C(O[C@@H]1Cc2c(O)cc(O)cc2O[C@@H]1c1cc(O)c(O)c(O)c1)c1cc(O)c(O)c(O)c1	48.7 µM (active) and 52.5 µM (active)	25.3 µM (active) and 38.5 µM (active)		inactive	inactive					
CC(C)CCCCCCc1ccc(O)cc1	7.83 µM (active) and 48.6 µM (active)	36.2 µM (active) and inactive		1.11 µM (active)	inactive and 17.2 µM (active)	48.6 µM (active)				
Nc1ccc(O)cc1	31.8 µM (active) and inactive	65.7 µM (active) and inactive				35.7 µM (active) and inactive	45 µM (active) and inactive	inactive		
CC(C)(C)NCC(O)c1cc(O)cc(O)c1 (configuration not stated)	inactive	inactive	inactive			inactive		596 nM (active)	inactive	
CC(C)(C)NC(=O)[C@@H]1CN(Cc2cccnc2)CCN1C[C@@H](O)C[C@@H](Cc1ccccc1)C(=O)N[C@H]1c2ccccc2C[C@H]1O	inactive		inactive			inactive			inactive	
Nc1nc(=S)c2[nH]cnc2[nH]1	11.9 µM (active) and 4.33 µM (active)	inactive	11.9 µM (active) and 4.86 µM (active)	5.96 µM (active) and 1.93 µM (active) and 2.37 µM (active)		inactive		inactive		
CC1=CC(=O)c2ccccc2C1=O	61.1 µM (active) and inactive	inactive		30.6 µM (active)	inactive	inactive	30.6 µM (active)			
CCCN[C@H]1CCc2nc(N)sc2C1	inactive		inactive	inactive	inactive	inactive		inactive	inactive	
Clc1ccc2c(c1)C(N1CCNCC1)=Nc1ccccc1O2	inactive	inactive				inactive		inactive		
Nc1cc(Cl)c(-c2cc(Cl)c(N)cc2Cl)cc1Cl	48.5 µM (active) and 30.6 µM (active)	inactive		13.7 µM (active) and 27.3 µM (active)	inactive			inactive		inactive
CCCOC(=O)c1cc(O)c(O)c(O)c1	54.2 µM (active) and 61.1 µM (active)		inactive	inactive			inactive	inactive	inactive	4.31 µM (active)
CCCCCC(=O)O[C@]1(C(C)=O)CC[C@H]2[C@@H]3CCC4=CC(=O)CC[C@]4(C)[C@H]3CC[C@@]21C	48.2 µM (active) and 29.8 µM (active)	inactive	48.2 µM (active)	inactive		54.1 µM (active)	inactive			
Nc1ccc2cc3ccccc3cc2c1	inactive	20.4 µM (active) and 17.8 µM (active)		inactive	27.8 µM (active) and 48.6 µM (active)	inactive		inactive		
COC(=O)/C=C/c1ccccc1	inactive		inactive	inactive		inactive		inactive	inactive	
Cc1ccc(-c2cc(C(F)(F)F)nn2-c2ccc(S(N)(=O)=O)cc2)cc1	48.4 µM (active) and 61.1 µM (active)	inactive				54.3 µM (active) and 54.5 µM (active) and inactive	60.9 µM (active) and inactive	48.4 µM (active) and 34.4 µM (active) and inactive		
